Assay results published in a collection of fitness landscapes (doi:10.1126/science.1257360).
In all, about 140,000 sequences were measured (“enrichment ratio after two sorts for PhoP signalling”: median about 0, highest 2% from about 11 on). The entries come from a sample that favours the highest values as a whole.

B1: PhoQ; a variant is named by its letters at X, in order, P23837 (parent)
chain: MKKLLRLFFPLSLRVRFLLATAAVVLVLSLAYGMVALIGYSVSFDKTTFRLLRGESNLFYTLAKWENNKLHVELPENIDKQSPTMTLIYDENGQLLWAQRDVPWLMKMIQPDWLKSNGFHEIEADVNDTSLLLSGDHSIQQQLQEVREDDDDAEMTHSVAVNVYPATSRMPKLTIVVVDTIPVELKSSYMVWSWFIYVLSANLLLVIPLLWVAAWWSLRPIEALAKEVRELEEHNRELLNPATTRELTSLVRNLNRLLKSERERYDKYRTTLTDLTHSLKTPLXXLQXXLRSLRSEKMSVSDAEPVMLEQISRISQQIGYYLHRASMRGGTLLSRELHPVAPLLDNLTSALNKVYQRKGVNISLDISPEISFVGEQNDFVEVMGNVLDNACKYCLEFVEISARQTDEHLYIVVEDDGPGIPLSKREVIFDRGQRVDTLRPGQGVGLAVAREITEQYEGKIVAGESMLGGARMEVIFGRQHSAPKDE

Variants of: B1
Test: enrichment ratio after two sorts for PhoP signalling (ratio (wild type AVST 3.29)); higher = more functional
Conditions: with PhoP (E. coli)

Variant | enrichment ratio
ENRC | ≤ 0.25
VSCH | 2.85
TYRA | ≤ 0.25
DETW | ≤ 0.25
WTDY | ≤ 0.25
PCSF | ≤ 0.25
NFAL | ≤ 0.25
WRVV | ≤ 0.25
KSLI | ≤ 0.25
FSLI | 12.9
FCLI | 7.58
PMYI | ≤ 0.25
TKIH | 15.7
SCIH | 1.7
SDIH | 2.15
SQIH | 12.4
HKIH | ≤ 0.25
KKIH | ≤ 0.25
GFSR | ≤ 0.25
REWS | ≤ 0.25
WQHV | ≤ 0.25
ASQY | ≤ 0.25
LEWC | 17.6
LLWC | ≤ 0.25
LEFP | ≤ 0.25
LEFA | 1.62

Variant | enrichment ratio
LRWC | ≤ 0.25
LEFC | 12.9
WGSE | ≤ 0.25
FYLD | ≤ 0.25
PSVE | ≤ 0.25
KSWN | ≤ 0.25
TCGQ | ≤ 0.25
TCIS | ≤ 0.25
TCWN | 14.9
TCQY | 31.4
FCQI | ≤ 0.25
TCVQ | ≤ 0.25
TCII | ≤ 0.25
TCQI | 15.2
KCQI | ≤ 0.25
KCQY | ≤ 0.25
TCQQ | 11.5
SLAF | 8.18
TQKA | ≤ 0.25
TAWY | 6.15
HCAS | ≤ 0.25
TCQN | 23
TCQK | 14.2
KCQA | ≤ 0.25
TCEN | 0.333
SCQA | ≤ 0.25

Variant | enrichment ratio
TYMN | 0.285
TCQA | 16.2
TCQP | ≤ 0.25
TCMN | 58.3
TCVN | 2.66
TCQF | 6.94
TCDN | ≤ 0.25
MRIG | ≤ 0.25
IPRI | ≤ 0.25
IFEI | ≤ 0.25
CNHC | ≤ 0.25
QRMF | ≤ 0.25
HTHA | ≤ 0.25
TCQL | 13.2
KCQL | ≤ 0.25
FCQL | ≤ 0.25
HEQV | 25.5
HESH | ≤ 0.25
HECS | 2.84
HEQP | ≤ 0.25
HEQY | ≤ 0.25
HECV | 15.4
HNSW | ≤ 0.25
ERQE | ≤ 0.25
SAFP | ≤ 0.25
QGAG | ≤ 0.25

Variant | enrichment ratio
QVAH | ≤ 0.25
TGQL | 5.01
AIQL | 11.7
AGQL | 11.6
CGQL | 14.3
ADQL | ≤ 0.25
GGQL | ≤ 0.25
WIQL | ≤ 0.25
AQQL | ≤ 0.25
AKQL | ≤ 0.25
MQGH | ≤ 0.25
FDDD | ≤ 0.25
AMFM | ≤ 0.25
PNFI | ≤ 0.25
KCCR | ≤ 0.25
RQPM | ≤ 0.25
IGQV | ≤ 0.25
GHHN | ≤ 0.25
PRDV | ≤ 0.25
SEQG | 17.8
AKQG | ≤ 0.25
AEQG | ≤ 0.25
SQQG | 6.66
SLQG | ≤ 0.25
AQQG | 12.7
HAGM | ≤ 0.25

Variant | enrichment ratio
HMVE | ≤ 0.25
VFKE | ≤ 0.25
HGRI | ≤ 0.25
FPCA | ≤ 0.25
GKQD | ≤ 0.25
NAHY | ≤ 0.25
MAHY | 20.2
KAHY | ≤ 0.25
TAPI | ≤ 0.25
AHHY | ≤ 0.25
TAHY | 27.1
NMRM | ≤ 0.25
RICT | ≤ 0.25
ANCT | 21
KACT | ≤ 0.25
YACT | 0.253
AHCT | ≤ 0.25
EQCT | ≤ 0.25
AICT | 18
SNCT | 8.8
NICT | ≤ 0.25
AQCT | 20.8
AACT | 12.4
AWCT | ≤ 0.25
ALFD | ≤ 0.25
SHFP | 0.324

Variant | enrichment ratio
WCTK | ≤ 0.25
FYGE | ≤ 0.25
MNPG | ≤ 0.25
FEMT | 3.56
ENFC | ≤ 0.25
SYCA | ≤ 0.25
EDSI | ≤ 0.25
THNH | 16.2
QHNS | 5.2
SHNH | 1.34
QHGY | 8.42
QHNY | 27.5
QHRH | ≤ 0.25
NHNH | ≤ 0.25
QHRI | ≤ 0.25
QHNH | 13.9
LVRE | ≤ 0.25
EGNA | ≤ 0.25
TEWG | 3.3
TEWS | 28.5
TEWR | 6.71
TEWN | 9.81
TERM | ≤ 0.25
